Data on 40 compounds can be found in PubChem BioAssay (NCATS).

Calls of active or inactive are those of the source. Calls follow the shape of the dose curve; as a rule, active = well fitted curve in the direction sought with a large enough effect; inactive = no such curve, though single readings can be large or run the other way.

The target in the test is Alpha-galactosidase (Coffea arabica) (UniProt Q42656). Kind of test: Counterscreen for Glucocerebrosidase Inhibitors: qHTS Assay for Coffee Bean alpha-Galactosidase at pH 5.9 (AID 998). The note with it: coffee bean alpha-galactosidase enzyme assay; series mostly up to 76.9 µM. From the text: NIH Chemical Genomics Center [NCGC]
Sequence of Alpha-galactosidase (Coffea arabica) (Q42656 whole entry, looked up): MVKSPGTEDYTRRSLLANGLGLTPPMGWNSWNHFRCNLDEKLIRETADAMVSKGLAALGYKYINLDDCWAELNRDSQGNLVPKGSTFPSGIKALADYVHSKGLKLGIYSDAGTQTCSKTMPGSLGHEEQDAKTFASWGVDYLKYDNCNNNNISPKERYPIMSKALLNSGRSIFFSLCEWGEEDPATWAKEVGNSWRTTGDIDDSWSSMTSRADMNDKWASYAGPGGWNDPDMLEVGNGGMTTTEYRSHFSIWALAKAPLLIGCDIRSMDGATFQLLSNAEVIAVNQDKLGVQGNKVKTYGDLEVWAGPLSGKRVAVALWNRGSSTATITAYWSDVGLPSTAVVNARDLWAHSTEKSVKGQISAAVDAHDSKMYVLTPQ
NIH Molecular Libraries Screening Centers Network [MLSCN]
PI Name: Zheng, Wei [NIH]
Alpha-galactosidase is a homodimeric glycoprotein that hydrolyzes the terminal alpha-galactosyl moieties from glycolipids and glycoproteins. Deficiency of this enzyme results in Fabry Disease with progressive accumulation of globotriaosylceramide and other glycosphingolipids in vascular endothelial cells that causes renal failure, myocardial infarction and stroke, and premature death in patients. It has reported that the improper folding and trafficking of alpha-galactosidase resulted from the genetic mutations may account for a significant numbers of Fabry patients. […] We optimized this coffee bean alpha-galactosidase assay in 1536-well plate format as a counter-screen assay for identifying the selective small molecule inhibitors of other lysosomal enzymes.
NCGC Assay Protocol Summary:
This is a fluorogenic enzyme assay with 4-Methylumbelliferyl alpha-D-galactopyranoside as the substrate and green coffee bean […] (from Sigma-Aldrich) as the enzyme preparation. Upon the hydrolysis of this fluorogenic substrate, the resulting product, […]. 4-Methyllumbelliferone, can be excited at 365 nm and emits at 440 nm which can be detected by a standard fluorescence plate reader. Data were normalized to the controls for basal activity (without enzyme) and 100% activity (with enzyme). In the AC50 values were determined from concentration-response data modeled with the standard Hill equation.
Assay buffer: 50 mM citric acid, 0.005% Tween-20, pH 5.9. (pH 5.9 is an optimal condition for this enzyme assay.)
1536-well assay protocol for the coffee bean alpha-galactosidase:
(1) Add 2 ul/well of enzyme (2 nM final)
(2) Add 23 nL compounds in DMSO solution. The final titration was 0.7 nM to 77 uM.
(3) Add 1 ul of substrate (80 uM final)
(4) Incubate at room temperature for 20 min.
(5) Add 2 ul stop solution (1M NaOH and 1M Glycine mixture, pH 10)
(6) Detect the assay plate in a ViewLux plate reader (PerkinElmer) with Ex=365 nm and Em=440nm.
Keywords: Alpha-galactosidase, Fabry Disease, pharmacological chaperone, chaperone therapy, high throughput screening, alpha-galactosidase inhibitor, MLSMR, MLSCN, NIH Roadmap, qHTS and NCGC
Background: The purpose of a counterscreen is to sort out artefacts and off-target activity.
For the compound `N[C@H](C(=O)O)[C@@H]1C[C@@H]1C(=O)O`, the compound was called inactive.
The entry for `C=C[C@@]1(C)CC(=O)[C@@]2(O)[C@@]3(C)[C@H](O)CCC(C)(C)[C@@H]3[C@H](O)[C@H](OC(C)=O)[C@]2(C)O1` is “inactive”; for `N[C@@H](Cc1cc(O)c(O)cc1O)C(=O)O` it is “inactive”; for `Cn1cc(C(F)(F)F)nc1-c1ccc(OC[C@@H](O)CNCCOc2ccc(O)c(C(N)=O)c2)cc1` it is “inactive”.
The entry for `NC(=O)c1ncn([C@@H]2O[C@@H](CO)[C@@H](O)[C@H]2O)c1O` is “inactive”; for `N#C[C@@H](Cc1ccc(O)c(O)c1)C(=O)N1CCc2ccccc21` it is “inactive”.
On to `Oc1cc2c(cc1O)[C@H](c1ccccc1)CNCC2`, for which the compound was classed as inactive.
Next, `CN1[C@@H]2CC[C@H]1CC(NC(=O)c1nn(C)c3ccccc13)C2` (stereo not given in full): “inactive”; `C[C@@H]1O[C@@H](O[C@H]2C[C@@H](O)[C@]3(CO)[C@@H]4[C@@H](O)C[C@]5(C)[C@H]([C@@H]6COC(=O)C6)CC[C@@]5(O)[C@H]4CC[C@@]3(O)C2)[C@H](O)[C@H](O)[C@@H]1O`: “inactive”; `OC[C@@H]1O[C@@H](n2cnc3c(NC4CCCC4)ncnc32)[C@@H](O)[C@H]1O`: “inactive”.
Next, `Nc1ncnc2c1nc(Br)n2[C@@H]1O[C@H]2COP(=O)(O)O[C@@H]2[C@H]1O`: “inactive”; `NCCNC(=O)c1ccc(Cl)cc1`: “inactive”.
Turning to `C=CCN1CCc2c(cc(O)c(O)c2Cl)[C@H](c2ccccc2)C1`, the compound was classed as inactive.
Next, `CC(C)(C)NC[C@H](O)c1ccc(O)c(CO)c1`: “inactive”.
`C[C@@H]([C@H](O)c1ccc(O)cc1)N1CCC(Cc2ccccc2)CC1`: the outcome was inactive.
Next, `O=C(Nc1cc(C(=O)Nc2ccc(S(=O)(=O)O)cc2S(=O)(=O)O)cc(C(=O)Nc2ccc(S(=O)(=O)O)cc2S(=O)(=O)O)c1)Nc1cc(C(=O)Nc2ccc(S(=O)(=O)O)cc2S(=O)(=O)O)cc(C(=O)Nc2ccc(S(=O)(=O)O)cc2S(=O)(=O)O)c1`: “inactive”.
In the case of `Cc1ccccc1CNc1ncnc2c1ncn2[C@@H]1O[C@@H](CO)[C@H](O)[C@@H]1O`, the result was inactive.
Next, `N=C(N)SCCc1cccc(CCSC(=N)N)c1`: “inactive”; `CCCC[C@]1(C2CCCC2)Cc2cc(OCC(=O)O)c(Cl)c(Cl)c2C1=O`: “inactive”.
Consider `C=CCN1CCc2cccc3c2[C@@H]1Cc1ccc(O)c(O)c1-3`, for which the outcome was inactive.
The entry for `Cc1cccc(C)c1NC(=O)C[N+](C)(C)C` is “inactive”; for `Nc1nc(Nc2ccccc2)nc2c1ncn2[C@@H]1O[C@@H](CO)[C@H](O)[C@@H]1O` it is “inactive”.
The entry for `CCOC(=O)C1=C(C)NC(C)=C(C(=O)OC)[C@H]1c1cccc([N+](=O)[O-])c1` is “inactive”.
The entry for `N[C@@H](CO)C(=O)NNCc1ccc(O)c(O)c1O` is “inactive”; for `CC(=O)OCC1=C(C(=O)O)N2C(=O)[C@@H](NC(=O)Cc3cccs3)[C@@H]2SC1` it is “inactive”.
In the case of `O=C(O)[C@H]1CCCN(CCC=C(c2ccccc2)c2ccccc2)C1`, the outcome was inactive.
The entry for `Nc1ncnc2c1ncn2[C@@H]1CCCO1` is “inactive”.
As to `O=C(O)[C@H]1CCCNC1`, the outcome was inactive.
Next, `N[C@H](CCC(=O)NCS(=O)(=O)O)C(=O)O`: “inactive”.
For the compound `CCCCCCCCCCCCCCCCCC(=O)NC[C@@H](COP(=O)([O-])OCC[N+](C)(C)C)OCC`, the result was inactive.
The entry for `CCCCCCCCCCCCCC(=O)O[C@H]1[C@@H](C)[C@@]2(O)[C@@H](C=C(CO)C[C@]3(O)C(=O)C(C)=C[C@@H]23)C2C(C)(C)[C@]21OC(C)=O` (stereo not given in full) is “inactive”; for `OC[C@@H]1O[C@@H](n2cnc3c(Nc4ccccc4)ncnc32)[C@@H](O)[C@H]1O` it is “inactive”.
Next, `N[C@H](CCC(=O)N[C@H](CSN=O)C(=O)NCC(=O)O)C(=O)O`: “inactive”; `CC(=O)[C@@H]1CC[C@@H]2[C@@H]3CC=C4C[C@H](OS(=O)(=O)O)CC[C@@]4(C)[C@H]3CC[C@]21C`: “inactive”; `CC[C@H](C)N(C)C(=O)c1cc2ccccc2c(-c2ccccc2Cl)n1`: “inactive”.
The entry for `O=C1CC[C@H](N2C(=O)c3ccccc3C2=O)C(=O)N1` is “inactive”.
Regarding `CCN(CC)CCC[C@H](C)Nc1c2ccc(Cl)cc2nc2ccc(OC)cc12`, the compound was called inactive.
For `CN1[C@@H]2CC[C@H]1CC(OC(=O)[C@@H](CO)c1ccccc1)C2` (stereo not given in full), the call was inactive.
Next, `CC#CCOC(=O)c1c(C)nc2sc3c(c2c1N)CC[C@@H](O)C3`: “inactive”; `NCCC[C@@](N)(C(=O)O)C(F)F`: “inactive”.
